We go through one molecule from the supplement of paper PMC8728848.

Common to all, as to assay: glycan array binding signal (z-score within array); higher = stronger binding
What all share (conditions): glycan notation: IUPAC condensed, linker removed

Test [1] deals with Fuc(a1-2)Gal(b1-3)GlcNAc(b1-2)Man(a1-3)[Fuc(a1-2)Gal(b1-3)GlcNAc(b1-2)Man(a1-6)]Man(b1-4)GlcNAc(b1-4)GlcNAc. Summed up:
(§1)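 The binding signal is a Z-score computed within each array. Data were drawn from 3228 arrays in the Consortium for Functional Glycomics database, restricted to those with a known protein sequence. Scores were averaged over arrays of the same protein sequence at different concentrations or buffers, and over linkers, and negative values can be taken as non-binding.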

In test [2] the target is Fuc(a1-2)Gal(b1-3)[Fuc(a1-4)]GlcNAc(b1-2)Man(a1-3)[Fuc(a1-2)Gal(b1-3)[Fuc(a1-4)]GlcNAc(b1-2)Man(a1-6)]Man(b1-4)GlcNAc(b1-4)[Fuc(a1-6)]GlcNAc(b1-4)[Fuc(a1-6)]GlcNAc. The method, boiled down: as §1
Test [3] addresses Fuc(a1-2)Gal(b1-4)GlcNAc(b1-3)Gal(b1-4)GlcNAc(b1-2)Man(a1-3)[Fuc(a1-2)Gal(b1-4)GlcNAc(b1-3)Gal(b1-4)GlcNAc(b1-2)Man(a1-6)]Man(b1-4)GlcNAc(b1-4)GlcNAc. Summed up: as §1
In test [4] the target is Fuc(a1-2)[Gal(a1-3)]Gal(b1-4)GlcNAc(b1-2)Man(a1-3)[Fuc(a1-2)[Gal(a1-3)]Gal(b1-4)GlcNAc(b1-2)Man(a1-6)]Man(b1-4)GlcNAc(b1-4)GlcNAc. Summed up: as §1
For test [5], the target named is Fuc(a1-2)[GalNAc(a1-3)]Gal(b1-4)GlcNAc(b1-3)Gal(b1-4)GlcNAc(b1-3)Gal(b1-4)GlcNAc. Summed up:
as §1

Test [6] deals with Fuc(a1-2)[GalNAc(a1-3)]Gal(b1-4)[Fuc(a1-3)]GlcNAc. The method, boiled down:
as §1

Test [7] has as its target Fuc(a1-3)[Gal(b1-4)]GlcNAc(b1-2)Man. The method, boiled down:
as §1

For test [8], the target named is Fuc(a1-3)[Gal(b1-4)]GlcNAc(b1-2)Man(a1-3)[Fuc(a1-3)[Gal(b1-4)]GlcNAc(b1-2)Man(a1-6)]Man(b1-4)GlcNAc(b1-4)GlcNAc. Summed up:
as §1

The target in test [9] is Gal(a1-3)[Gal(a1-4)]Gal(b1-4)GlcNAc. Summed up: as §1
For test [10], the target named is Gal(b1-3)GalNAc(b1-4)Gal(b1-4)Glc. Summed up:
as §1

Test [11] deals with Gal(b1-3)[Fuc(a1-4)]GlcNAc(b1-3)Gal(b1-4)[Fuc(a1-3)]GlcNAc. Summed up:
as §1

Test [12] has as its target Gal(b1-3)[Neu5Ac(b2-6)]GalNAc. Summed up:
as §1

In test [13] the target is Gal(b1-4)GlcNAc. Summed up:
as §1

Test [14] deals with Gal(b1-4)GlcNAc(a1-6)Gal(b1-4)GlcNAc. The method, boiled down: as §1
The target of test [15] is Gal(b1-4)GlcNAc(b1-2)Man(a1-3)[Man(a1-6)]Man(b1-4)GlcNAc(b1-4)GlcNAc. Summed up:
as §1

Test [16] deals with Gal(b1-4)GlcNAc(b1-2)[Gal(b1-4)GlcNAc(b1-6)]Man(a1-6)[Gal(b1-4)GlcNAc(b1-2)Man(a1-3)]Man(b1-4)GlcNAc(b1-4)[Fuc(a1-6)]GlcNAc. The method, boiled down: as §1
In test [17] the target is Gal(b1-4)GlcNAc(b1-3)Gal(b1-4)GlcNAc(b1-2)[Gal(b1-4)GlcNAc(b1-3)Gal(b1-4)GlcNAc(b1-6)]Man(a1-6)[Gal(b1-4)GlcNAc(b1-3)Gal(b1-4)GlcNAc(b1-2)Man(a1-3)]Man(b1-4)GlcNAc(b1-4)GlcNAc. The method, boiled down:
as §1

For test [18], the target named is Gal(b1-4)GlcNAc(b1-3)Gal(b1-4)GlcNAc(b1-2)[Gal(b1-4)GlcNAc(b1-3)Gal(b1-4)GlcNAc(b1-6)]Man(a1-6)[Gal(b1-4)GlcNAc(b1-3)Gal(b1-4)GlcNAc(b1-2)Man(a1-3)]Man(b1-4)GlcNAc(b1-4)[Fuc(a1-6)]GlcNAc. The method, boiled down: as §1
For test [19], the target named is Gal(b1-4)GlcNAc(b1-3)Gal(b1-4)GlcNAc(b1-3)Gal(b1-4)GlcNAc(b1-2)Man(a1-3)[Gal(b1-4)GlcNAc(b1-3)Gal(b1-4)GlcNAc(b1-3)Gal(b1-4)GlcNAc(b1-2)Man(a1-6)]Man(b1-4)GlcNAc(b1-4)[Fuc(a1-6)]GlcNAc. Summed up:
as §1

Test [20] addresses Gal(b1-4)GlcNAc(b1-3)Gal(b1-4)GlcNAc(b1-6)[Gal(b1-3)]GalNAc. The method, boiled down: as §1
Test [21] has as its target Gal(b1-6)Gal. Summed up:
as §1

Test [22] addresses GalNAc(b1-4)GlcNAc(b1-2)Man. The method, boiled down:
as §1

For test [23], the target named is GalNAc3S(b1-4)GlcNAc. The method, boiled down: as §1
The target of test [24] is Glc(b1-6)Glc. Summed up:
as §1

The sample as a whole holds a higher share of the strongest signals than the screen did.

B1: BT4246 (Bacteroides thetaiotaomicron), Q89ZX5 (protein)
chain: MGSSHHHHHHENLYFQGHMASDYLDVVPPEQPNIDDAMSSPTRALGFLYSCYGGVSTDLPSAYLGEINSTTDEYVLPYSWNTDGYWGAYAFNTASSTNQDWLWGTTYQYIGQCYLFLQKLENAGSDIASDAEKEQWRAECQFLVAYYHFATLRRYGPIPITDSYIPMDTPTSEYNGRFHFDYCVDWIANQLDEAAKVLPANRTVTNEWGRATSTIAKAVKARLLLYAASPLWNGSFPYPNWQNENFETPGYGKALVSNTYDKSKWERALAACQEALTLATTSGDRELYDDDEYYSRQSLNLPFVPGVADVEDNKEFLKNVMKMRYAVSTRESEGNKEIIWGLSNQFDFYSRYPLRILKKSDGTWHAGYSGVSPTLYTFEHFYTANGKLPEKDLDFTPSSEWFESAGISSREDIIKLNVGREPRFYAWMAFDGGDYGTKFAAGSPLKLEMRNSEMHGYNPSLFNRDHSVTGFLTQKFVDPVTEFYTAGGSTSGTSAPTILFRLAELYLNVAECHAALGNTQEAIDALNPVRERAGIPKLTLADITNNMTIKDWVHNERFVELWNEGHRFFDVRRWAEGAKYFGANKREGLNAEVQSPTFEEFNKRTTVDAPYVWENRMYLNPVFYNEVYKNPQMVQAPGY
For B1, the “glycan array binding signal (z-score)” value is 3.2 in test [1]; -0.111 in [2]; 0.084 in [3]; 2.43 in [4]; 0.74 in test [5]; -2.1 in [6]. Further, the “glycan array binding signal (z-score)” value in [7] was 0.571; in [8], -0.536; in test [9], 0.656; in test [10], 2.02; in [11] it was -0.234; in test [12] it was -0.388. Besides, the “glycan array binding signal (z-score)” value in [13] was -1.31; in test [14], -0.67; in [15], 2.35; in [16], -0.607; in test [17], 2.71; in test [18], 0.32. Moreover, the “glycan array binding signal (z-score)” value in test [19] was 0.125; in test [20], -0.514; in test [21] it was 0.501; in test [22] it was -0.775; in test [23] it was 1.88; in test [24], -2.27.
